# Test results as given in the supplement of paper PMC10037445.
# In all, about 2,900 compounds were measured (“IRF Lucia reporter activity, fold change vs agonist alone”: median about 0.9, highest 2% from about 2.8 on). Only a selection was taken, and the highest values are over-represented in it overall.
# Assays:
# RAW-Dual [1] = assay: IRF Lucia reporter activity, fold change vs agonist alone; higher = enhanced IRF activity; details: agonist: MPLA (TLR4) […]
# Summary of the method: (§1)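 RAW-Dual macrophages (50,000 cells/well in DMEM, 384-well plates) received 50 nL of library stock by pin tool, then a PRR agonist 1 h later, and were kept at 37 °C, 5% CO2. After 20 hours, supernatant was read for IRF by QuantiLuc luminescence and for NF-κB by QuantiBlue absorbance at 620 nm. Reporter activity is fold change over agonist-alone wells. Cytotoxic wells had IncuCyte confluency below 70% of agonist controls in both mask sets.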
# RAW-Dual [2] = assay: IRF Lucia reporter activity, fold change vs agonist alone; cytotoxicity flag (confluency mask): cytotoxic (confluency <70% of control); higher = enhanced IRF activity
# Summary of the method: as §1
# RAW-Dual [3] = assay: IRF Lucia reporter activity, fold change vs agonist alone; cytotoxicity flag (confluency mask): not cytotoxic; higher = enhanced IRF activity
# Summary of the method: as §1
# [4] = agonist: 3'3'-cGAMP (STING) 10 ug/mL
# [5] = library stock concentration (final ~1000-fold dilution): 10 mM, cytotoxicity flag (confluency mask): not cytotoxic
smiles,measurement,setting,value
COc1cc2c(cc1O)CCC1C2CCC2(C)C(O)CCC12 (centres undefined),IRF Lucia reporter activity,"RAW-Dual [1]; library stock concentration (final ~1000-fold dilution): 10 mM, cytotoxicity flag (confluency mask): cytotoxic (confluency <70% of control)",1.31
COc1cc2c(cc1O)CCC1C2CCC2(C)C(O)CCC12 (centres undefined) (library stock concentration (final ~1000-fold dilution): 10 mM),IRF Lucia reporter activity,RAW-Dual [2]; [4],0.205
same,IRF Lucia reporter activity,RAW-Dual [2]; agonist: LPS (TLR4) 0.1 ug/mL,1.03
O=C(NOCC1CC1)c1ccc(F)c(F)c1Nc1ccc(I)cc1Cl (library stock concentration (final ~1000-fold dilution): 10 mM),IRF Lucia reporter activity,RAW-Dual [3]; [4],0.525
same,IRF Lucia reporter activity,RAW-Dual [3]; agonist: LPS (TLR4) 0.1 ug/mL,2.5
O=C(NOCC(O)CO)c1ccc(F)c(F)c1Nc1ccc(I)cc1F (centres undefined),IRF Lucia reporter activity,RAW-Dual [1]; [5],3.52
Cn1c(=O)c(F)c(Nc2ccc(I)cc2F)c2c(=O)n(CC(O)CO)cnc21 (centres undefined) (library stock concentration (final ~1000-fold dilution): 10 mM),IRF Lucia reporter activity,RAW-Dual [3]; [4],0.517
same,IRF Lucia reporter activity,RAW-Dual [3]; agonist: LPS (TLR4) 0.1 ug/mL,0.819
O=C(NOCC1CC1)c1ccc(F)c(F)c1Nc1ccc(I)cc1Cl,IRF Lucia reporter activity,RAW-Dual [1]; [5],2.05
Cc1cc(C(=O)NOCCO)c(Nc2ccc(I)cc2F)n(C)c1=O,IRF Lucia reporter activity,RAW-Dual [1]; [5],2.81
Cc1cc(C(=O)NOCCO)c(Nc2ccc(I)cc2F)n(C)c1=O (library stock concentration (final ~1000-fold dilution): 10 mM),IRF Lucia reporter activity,RAW-Dual [3]; [4],0.824
same,IRF Lucia reporter activity,RAW-Dual [3]; agonist: LPS (TLR4) 0.1 ug/mL,2.13
O=C(NOCC(O)CO)c1cc(Br)c(F)c(F)c1Nc1ccc(I)cc1F (centres undefined) (library stock concentration (final ~1000-fold dilution): 10 mM),IRF Lucia reporter activity,RAW-Dual [3]; [4],0.713
same,IRF Lucia reporter activity,RAW-Dual [3]; agonist: LPS (TLR4) 0.1 ug/mL,2.11
Cn1c(=O)c(F)c(Nc2ccc(I)cc2F)c2c(=O)n(CC(O)CO)cnc21 (centres undefined),IRF Lucia reporter activity,RAW-Dual [1]; [5],1.23
O=C(NOCCO)c1ccc2cncn2c1Nc1ccc(I)cc1F (library stock concentration (final ~1000-fold dilution): 10 mM),IRF Lucia reporter activity,RAW-Dual [3]; [4],0.814
same,IRF Lucia reporter activity,RAW-Dual [3]; agonist: LPS (TLR4) 0.1 ug/mL,3.65
O=C(NOCC(O)CO)c1cc(Br)c(F)c(F)c1Nc1ccc(I)cc1F (centres undefined),IRF Lucia reporter activity,RAW-Dual [1]; [5],2.39
O=C(NOCC(O)CO)c1ccc(F)c(F)c1Nc1ccc(I)cc1F (centres undefined) (library stock concentration (final ~1000-fold dilution): 10 mM),IRF Lucia reporter activity,RAW-Dual [3]; [4],0.903
same,IRF Lucia reporter activity,RAW-Dual [3]; agonist: LPS (TLR4) 0.1 ug/mL,3.61
O=C(NOCCO)c1ccc2cncn2c1Nc1ccc(I)cc1F,IRF Lucia reporter activity,RAW-Dual [1]; [5],3.27
Br.Br.Br.Br.Br.Br.c1ccc(CNCc2ccc(CN3CCCNCCNCCCNCC3)cc2)nc1 (library stock concentration (final ~1000-fold dilution): 10 mM water),IRF Lucia reporter activity,RAW-Dual [3]; [4],1.07
same,IRF Lucia reporter activity,RAW-Dual [3]; agonist: LPS (TLR4) 0.1 ug/mL,0.886
Br.Br.Br.Br.Br.Br.c1ccc(CNCc2ccc(CN3CCCNCCNCCCNCC3)cc2)nc1,IRF Lucia reporter activity,"RAW-Dual [1]; library stock concentration (final ~1000-fold dilution): 10 mM water, cytotoxicity flag (confluency mask): not cytotoxic",1.35
COc1cc2ccc(=O)oc2c(OC)c1O (library stock concentration (final ~1000-fold dilution): .1 mM),IRF Lucia reporter activity,RAW-Dual [3]; [4],1.07
same,IRF Lucia reporter activity,RAW-Dual [3]; agonist: LPS (TLR4) 0.1 ug/mL,0.255
NC1=NC2(c3cc(NC(=O)c4ccc(F)cn4)ccc3F)COCC2CS1 (centres undefined),IRF Lucia reporter activity,RAW-Dual [1]; [5],1.04
NC1=NC2(c3cc(NC(=O)c4ccc(F)cn4)ccc3F)COCC2CS1 (centres undefined) (library stock concentration (final ~1000-fold dilution): 10 mM),IRF Lucia reporter activity,RAW-Dual [3]; [4],1.08
same,IRF Lucia reporter activity,RAW-Dual [3]; agonist: LPS (TLR4) 0.1 ug/mL,0.998
Cn1cc(-c2cc3c(-c4ccc(CNC(=O)c5noc(C(C)(C)C)n5)c(F)c4)ncnc3[nH]2)cn1 (library stock concentration (final ~1000-fold dilution): 10 mM),IRF Lucia reporter activity,RAW-Dual [3]; [4],0.039
same,IRF Lucia reporter activity,RAW-Dual [3]; agonist: LPS (TLR4) 0.1 ug/mL,0.396
Cc1nnc(SCC2=C(C(=O)O)N3C(=O)C(NC(=O)Cn4cnnn4)C3SC2)s1 (centres undefined),IRF Lucia reporter activity,RAW-Dual [1]; [5],1.07
Cc1nnc(SCC2=C(C(=O)O)N3C(=O)C(NC(=O)Cn4cnnn4)C3SC2)s1 (centres undefined) (library stock concentration (final ~1000-fold dilution): 10 mM),IRF Lucia reporter activity,RAW-Dual [3]; [4],1.08
same,IRF Lucia reporter activity,RAW-Dual [3]; agonist: LPS (TLR4) 0.1 ug/mL,1.26
Cc1ccsc1C(=CCCN1CCCC(C(=O)O)C1)c1sccc1C (centres undefined),IRF Lucia reporter activity,RAW-Dual [1]; [5],1
Cc1ccsc1C(=CCCN1CCCC(C(=O)O)C1)c1sccc1C (centres undefined) (library stock concentration (final ~1000-fold dilution): 10 mM),IRF Lucia reporter activity,RAW-Dual [3]; [4],0.964
same,IRF Lucia reporter activity,RAW-Dual [3]; agonist: LPS (TLR4) 0.1 ug/mL,1.29
COC1CC2CCC(C)C(O)(O2)C(=O)C(=O)N2CCCCC2C(=O)OC(C(C)CC2CCC(OCCO)C(OC)C2)CC(=O)C(C)C=C(C)C(O)C(OC)C(=O)C(C)CC(C)C=CC=CC=C1C (centres undefined) (library stock concentration (final ~1000-fold dilution): 10 mM),IRF Lucia reporter activity,RAW-Dual [3]; [4],1.28
same,IRF Lucia reporter activity,RAW-Dual [3]; agonist: LPS (TLR4) 0.1 ug/mL,2.63
